Measurements as given in the OligoGym collection.

The sequences below were run against CNN2 (assay: pooled miR-30 sensor sort-seq; sequence = guide strand). Settings: shRNA.
Further: reference of the scale not given here.

Sequence	sensor-assay potency score (higher = more potent)
TAGCTGGTGCCAGTTCTGCATG	-1.58
TTGATGAAGTTGGACAGGTTTT	-0.865
ATGAGTGTGCATAAGATAGTTC	-0.603

Each sequence was assayed against CNOT1 in the same assay as above. Settings: shRNA.

Sequence	sensor-assay potency score (higher = more potent)
TATCTCTTTACTAAAGTGCTGG	-0.169
TACAGTTAAATACTTCTCGTTC	-0.0593
TTGAAATCCAGGATGGTCCAGT	0.513
TTCCTTTAGCTCTTCAACCTTT	-0.326
TAACTTTAAGTCATGCTCCTGA	0.328
TAGGTGAAGATCATACTGCTGC	0.544
TTTTGTGTCATATTTGACTGTG	0.162
